Shown are actives, neighbours in structure and some others; about 19% of the full set was active somewhere.
TGFb SMAD3 inh: blocks TGF-b signaling; HepG2 CAGA-GFP TGF-b/SMAD3 reporter, GFP fluorescence, 18 h; TGF-beta stimulated, 500 pg/mL final; Potency, µM (doses to about 46.1 µM), inactives show at the top dose activity, negative = inhibition, most hits filed as inhibitors; actives 1.2% (n = 410,000); AID 588855; also: potency is read from the fitted curve at half-maximal effect; % is scaled to controls: 0 for no effect and ±100 for the full control effect; nearly all actives have a fitted effect of over 65% in size
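HEPG2 CAGA-GFP cells (1000/well, DMEM with 1% FBS) were pre-incubated 2 h at 37 degrees C, given compound by pin tool, then stimulated with TGF-beta at 500 pg/mL final for 18 h before per-cell GFP fluorescence imaging.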
TDP1 cell noCPT: qHTS for Inhibitors of human tyrosyl-DNA phosphodiesterase 1 (TDP1): qHTS in cells in absence of CPT. DT40 Tdp1-/- hTDP1 cells, no CPT, ATP luminescence, 48 h. Potency, µM (doses to about 46.2 µM), without a hit: at the top dose activity change, negative = growth inhibition, usual class: inhibitors. actives 15% (n = 420,000). AID 686978, 2013; also: potency is read from the fitted curve at half-maximal effect; % is scaled to controls: 0 for no effect and ±100 for the full control effect; nearly all actives have a fitted effect of over 55% in size
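Chicken DT40 Tdp1-/- cells complemented with human TDP1, screened without camptothecin (DMSO vehicle only), 400 cells/well. Compounds pin-transferred, cells incubated at 37 °C for at least 48 hr. Growth read as ATP-dependent luminescence (CellTiter-Glo, 30 min at RT).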
DT40 TDP1 CPT: growth inhibition of DT40 Tdp1-/-;hTDP1 cells with camptothecin (screen for TDP1 inhibitors); actives 12% (n = 420,000); Potency, µM (top dose mostly 46.2 µM), for inactives: at the top dose activity change, negative = growth inhibition, most hits filed as inhibitors; chicken DT40 Tdp1-/-;hTDP1 cells + 20 nM CPT, ATP luminescence, 48 h; also: potency is read from the fitted curve at half-maximal effect; % is scaled to controls: 0 for no effect and ±100 for the full control effect; nearly all actives have a fitted effect of over 55% in size
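Chicken DT40 Tdp1-/- cells stably complemented with human TDP1 were seeded at 400 cells/well in medium containing 20 nM camptothecin, exposed to pin-transferred compounds, and grown at 37 °C for at least 48 hr. Viability was read as ATP luminescence.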
HepG2 viability: counter-screen for TGF-b inhibitors: cytotoxicity in HepG2 cells | HepG2 CAGA-GFP viability, ATP luminescence, 18 h | Potency, µM (doses to about 46.1 µM), for inactives: at the top dose activity change, negative = cytotoxicity, most hits filed as cytotoxic | actives 0.76% (n = 410,000) | AID 588856; also: potency is read from the fitted curve at half-maximal effect
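HepG2 CAGA-GFP cells (1000/well, DMEM with 1% FBS) received compound, then TGF-beta at 500 pg/mL final, and were incubated 18 hours at 37 degrees C. Viability was read by CellTiter-Glo luminescence. Media-only wells were set as complete cell-killing and DMSO as no toxicity.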
ASM inhibitor: inhibitors of human secretory acid sphingomyelinase. P17405. placental ASM, HMU-PC fluorogenic substrate, 60 min. Potency, µM (series often up to 57.5 µM), for the others: at the top dose activity change, negative = inhibition, actives largely listed as inhibitors. actives 0.006% (n = 340,000). AID 504937; also: potency is read from the fitted curve at half-maximal effect
Target sequence (P17405 47-631 limits assumed): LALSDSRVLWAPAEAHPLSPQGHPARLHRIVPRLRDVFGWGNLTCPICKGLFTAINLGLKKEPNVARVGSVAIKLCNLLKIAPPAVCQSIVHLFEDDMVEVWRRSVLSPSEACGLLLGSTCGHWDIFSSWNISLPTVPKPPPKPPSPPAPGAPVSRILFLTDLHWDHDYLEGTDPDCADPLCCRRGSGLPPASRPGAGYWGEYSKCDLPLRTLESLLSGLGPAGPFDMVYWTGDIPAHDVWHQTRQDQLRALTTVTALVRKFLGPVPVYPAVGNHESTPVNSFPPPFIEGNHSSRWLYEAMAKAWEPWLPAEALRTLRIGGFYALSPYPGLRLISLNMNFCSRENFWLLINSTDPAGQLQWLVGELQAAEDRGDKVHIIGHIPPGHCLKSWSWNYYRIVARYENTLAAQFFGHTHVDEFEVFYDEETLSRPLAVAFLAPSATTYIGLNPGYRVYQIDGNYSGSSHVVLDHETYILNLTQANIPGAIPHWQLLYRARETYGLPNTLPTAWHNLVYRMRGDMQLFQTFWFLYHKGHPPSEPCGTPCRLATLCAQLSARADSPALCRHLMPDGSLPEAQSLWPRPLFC
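Fluorogenic HMU-PC substrate (9 uM final) is turned over by placental ASM in 60 min at 37 C after a 10 min compound preincubation. Reaction ended by alkaline stop (pH 10), with fluorescence read at 386/447 nm.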
IL1B secr inh: inhibitors of inflammasome signaling (IL-1 beta secretion); actives 4.7% (n = 360,000); THP-1 LPS/ATP IL-1B secretion, AlphaLISA, 16 h; stronger effect = lower value; activity change, % at 57.5 µM; AID 743279; in the data active = activity change below about -50%; inconclusive = mostly about -30% to -49%; also: % is scaled to controls: 0 for no effect and ±100 for the full control effect
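Secreted IL-1B measured by AlphaLISA bead assay after 16 h compound exposure of THP-1 cells; compounds (final up to 57.5 uM) added 1 h before LPS (250 ng/mL) and ATP (1.25 mM) stimulation; lower signal means less secretion.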
The depositor's hits bear a star; [ ] = dose if it differs, or a comment. Unless noted, calls follow the shape of the dose curve; as a rule, active = well fitted curve in the direction sought with a large enough effect; inconclusive = small, poorly fitted or top-dose-only effect, or another doubt; inactive = no such curve, though single readings can be large; an effect the other way counts as inactive or inconclusive.

Results for COCC(=O)Nc1cc(C(=O)N2CCCC2c2nccs2)c2c(c1)nc(-c1ccncc1)n2C (configuration not stated) ?
TDP1 cell noCPT: -15%; DT40 TDP1 CPT: 22%

What do the screens show for `Cc1nc2nncn2c(NCc2ccc(F)cc2)c1C`?
TGFb SMAD3 inh: inconclusive; TDP1 cell noCPT: 4.1µM*; DT40 TDP1 CPT: 5.2µM*; HepG2 viability: -5%

What do the screens show for `COc1ccc(C2(c3ccc(OC)cc3)NC(=O)N(Cn3nnc4ccccc4c3=O)C2=O)cc1`?
TGFb SMAD3 inh: -14%; TDP1 cell noCPT: inconclusive; DT40 TDP1 CPT: 21µM*; HepG2 viability: -20%; ASM inhibitor: -10%; IL1B secr inh: -10

How did C=CCN(c1ccccc1)S(=O)(=O)c1cccc(C(=O)NCC(c2cccs2)N2CCOCC2)c1 (configuration not stated) do in these assays?
TGFb SMAD3 inh: 0%; TDP1 cell noCPT: 7.3µM*; DT40 TDP1 CPT: 13µM*; HepG2 viability: -22%; ASM inhibitor: -3%; IL1B secr inh: 0

What do the screens show for `COc1cc2c(cc1OC)CN(Cc1cc(=O)n3cc(C)ccc3n1)CC2`?
TGFb SMAD3 inh: -14%; TDP1 cell noCPT: inconclusive; DT40 TDP1 CPT: -5%; HepG2 viability: 5%; ASM inhibitor: 95%; IL1B secr inh: 2

How did COc1cc(/C=C(\C#N)C(=O)N2CCc3ccccc32)ccc1O do in these assays?
TGFb SMAD3 inh: 22%; TDP1 cell noCPT: -16%; DT40 TDP1 CPT: inconclusive; HepG2 viability: 0%; ASM inhibitor: -10%; IL1B secr inh: 11

Results for CCCN1C(=O)C(O)(c2c(C)[nH]c3ccccc23)c2ccccc21 (configuration not stated) ?
TGFb SMAD3 inh: -16%; TDP1 cell noCPT: 5.2µM*; DT40 TDP1 CPT: 5.2µM*; HepG2 viability: 1%; ASM inhibitor: 0%; IL1B secr inh: 0

How did CN(Cc1ccccc1)S(=O)(=O)c1ccc(F)c(C(=O)Nc2ccccc2C(F)(F)F)c1 do in these assays?
TGFb SMAD3 inh: -23%; TDP1 cell noCPT: inconclusive; DT40 TDP1 CPT: inconclusive; HepG2 viability: -31%

What do the screens show for `CCn1cc(CN2CCC(n3nccc3NC(=O)c3ccccc3OC)CC2)cn1`?
TGFb SMAD3 inh: -1%; TDP1 cell noCPT: -1%; DT40 TDP1 CPT: 5%; HepG2 viability: 1%; ASM inhibitor: 6%; IL1B secr inh: -6

How did COc1cccc(C(=O)N(Cc2cc3ccc(C)cc3nc2N(C)C)C2CC2)c1OC do in these assays?
TDP1 cell noCPT: -97%; DT40 TDP1 CPT: -26%[9.04 µM]

What do the screens show for `Nc1ncnc2sc3c(c12)CCNC3`?
TGFb SMAD3 inh: 2%; TDP1 cell noCPT: 15%; DT40 TDP1 CPT: -13%; HepG2 viability: 4%; ASM inhibitor: 3%; IL1B secr inh: 27

What do the screens show for `C[C@H](CO)N1C[C@H](C)[C@@H](CN(C)CC2CCCCC2)Oc2ccc(NC(=O)Cn3cnnn3)cc2C1=O`?
TGFb SMAD3 inh: 7%; TDP1 cell noCPT: 1%; DT40 TDP1 CPT: -15%; HepG2 viability: 1%; ASM inhibitor: 5%; IL1B secr inh: 6

Results for O=C1CCC(C(=O)Nc2cc(C(F)(F)F)ccc2-n2cncn2)=NN1 ?
TGFb SMAD3 inh: 0%; TDP1 cell noCPT: -3%; DT40 TDP1 CPT: -4%; HepG2 viability: -8%; ASM inhibitor: 4%; IL1B secr inh: 39

Results for CC(=O)Nc1ccc(S(=O)(=O)N(C)CC(=O)OCC(=O)c2ccc3c(c2)NC(=O)CO3)cc1 ?
TGFb SMAD3 inh: 20%; TDP1 cell noCPT: 7%; DT40 TDP1 CPT: 2%; HepG2 viability: 18%; ASM inhibitor: -1%; IL1B secr inh: 12

What do the screens show for `Cc1c2ccccc2nc2c(F)c(NC(C)C)c(F)c(F)c12`?
TGFb SMAD3 inh: 27%; TDP1 cell noCPT: inconclusive; DT40 TDP1 CPT: inconclusive; HepG2 viability: -26%; ASM inhibitor: -12%; IL1B secr inh: -53*

What do the screens show for `Cc1nn(Cc2ccccc2Cl)c(C)c1NC(=O)NC12CC3CC(CC(C3)C1)C2`?
TGFb SMAD3 inh: -1%; TDP1 cell noCPT: inconclusive; DT40 TDP1 CPT: inconclusive; HepG2 viability: -10%; ASM inhibitor: -5%; IL1B secr inh: 2

How did C(=N\N1CCN(C2c3ccccc3-c3ccccc32)CC1)/c1ccccn1 do in these assays?
TGFb SMAD3 inh: -1%; TDP1 cell noCPT: 16µM*; DT40 TDP1 CPT: 21µM*; HepG2 viability: -19%; ASM inhibitor: -8%; IL1B secr inh: -14

What do the screens show for `O=C(O)CCCCCCCCCCP(=O)(c1ccccc1)c1ccccc1`?
TGFb SMAD3 inh: -3%; TDP1 cell noCPT: 6%; DT40 TDP1 CPT: 5%; HepG2 viability: 15%; ASM inhibitor: 3%; IL1B secr inh: 31

What do the screens show for `CCCCCCN1C[C@@H](n2cc(COC(=O)c3ccccc3)nn2)[C@H](O)C[C@@H]1c1ccc(Cl)cc1`?
TGFb SMAD3 inh: 17%; TDP1 cell noCPT: 21µM*; DT40 TDP1 CPT: 13µM*; HepG2 viability: 1%; IL1B secr inh: -17

How did COC(=O)c1ccc(COC(=O)c2[nH]c(C)c(C(C)=O)c2C)o1 do in these assays?
TGFb SMAD3 inh: -18%; TDP1 cell noCPT: 2.9µM*; DT40 TDP1 CPT: 10µM*; HepG2 viability: -13%; ASM inhibitor: 0%; IL1B secr inh: 39

What do the screens show for `CCCCCCCCN1C(=O)[C@H](CC(=O)NCc2ccccc2)C[C@@]2(C(=O)OC)CCCCC=C12`?
TDP1 cell noCPT: 15µM*; DT40 TDP1 CPT: 16µM*; IL1B secr inh: -82*

Results for CCC(=O)Nc1c(-c2ccc3ccccc3c2)nc2ccccn12 ?
TGFb SMAD3 inh: 10%; TDP1 cell noCPT: 2%; DT40 TDP1 CPT: -6%; HepG2 viability: 13%; ASM inhibitor: 2%; IL1B secr inh: 0

How did Cc1ccc(Nc2cc(-c3ccccc3)nc3ncnn23)cc1 do in these assays?
TGFb SMAD3 inh: -10%; TDP1 cell noCPT: inconclusive; DT40 TDP1 CPT: inconclusive; HepG2 viability: -24%; ASM inhibitor: -4%; IL1B secr inh: -56*
